The text below walks through data of PubChem BioAssay (NCATS).

Structures are written as SMILES. Records with an inconclusive call do not appear. Active and inactive are the calls of the source. Unless noted, the call rests on the fitted dose curve; in most records, active means well fitted curve in the direction sought with a large enough effect; inconclusive means small, poorly fitted or top-dose-only effect, or another doubt; inactive means no such curve, though single readings can be large; an effect the other way counts as inactive or inconclusive.

For experiment [1], the target named is Catechol O-methyltransferase (Homo sapiens) (UniProt P21964). Description: Confirmatory Screen for Target Class Profiling of Small Molecule Inhibitors of Methyltransferases (AID 1745852; calls by dose curve; further: potency means the concentration at half of the fitted maximal effect; on activity change, negative = inhibition: on the % scale 0 is the no-effect control and ±100 the full control effect). The note with it: MTase-Glo luminescence, SAH detection, recombinant enzyme; measured here: COMT max response; stronger effect = lower value.
The target in experiment [2] is Guanidinoacetate N-methyltransferase (Homo sapiens) (UniProt Q14353). The experiment is described as above. The following applies: MTase-Glo luminescence, SAH detection, recombinant enzyme; activity change, negative = inhibition: at 57.3 µM (top of the series) unless noted.
The target in experiment [3] is Nicotinamide N-methyltransferase (Homo sapiens) (UniProt P40261). The experiment is described as above. The following applies: MTase-Glo luminescence, SAH detection, recombinant enzyme; measured here: NNMT max response; stronger effect = lower value.
The target of experiment [4] is Phenylethanolamine N-methyltransferase (Homo sapiens) (UniProt P11086). Described as above. The note with it: MTase-Glo luminescence, SAH detection, recombinant enzyme; measured here: PNMT max response; stronger effect = lower value.
The target of experiment [5] is Glutathione peroxidase 1 (Homo sapiens) (UniProt P07203). Description: Primary qHTS Assay for Inhibitors of Recombinant Selenoprotein Glutathione Peroxidase 1 (GPX1) (AID 1845191). Further: nearly all actives have a fitted effect of over 65% in size. The note with it: recombinant GPX1, GR-coupled NADPH fluorescence, 15 min; series mostly up to 48.8 µM. The method in brief:
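NADPH consumption tracked by fluorescence at 340/450 nm between t=0 and t=15 min, room temperature. Final mix: 10 nM GPX1, 100 nM glutathione reductase, 1 mM GSH, 0.5 mM NADPH, 0.5 mM cumene hydroperoxide, 0.01% BSA; 30 min compound–enzyme preincubation.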
Background: In qHTS, concentration-response curves come from the screen itself.

Experiment [6] has as its target Phospholipid hydroperoxide glutathione peroxidase GPX4 (Homo sapiens) (UniProt P36969). Put plainly: Primary qHTS Assay for Inhibitors of Recombinant Selenoprotein Glutathione Peroxidase 4 (GPX4) (AID 1845192). Further: nearly all actives have a fitted effect of over 65% in size. Further: potency means the concentration at half of the fitted maximal effect. On activity change, negative = inhibition: on the % scale 0 is the no-effect control and ±100 the full control effect. The note with it: recombinant GPX4, GR-coupled NADPH fluorescence, 15 min; series mostly up to 50 µM. In short, it runs like this: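 NADPH consumption followed by fluorescence at 340/450 nm, t=0 and after 15 min at room temperature. Reaction started with cumene hydroperoxide (0.5 mM final) after 30 min compound–GPX4 preincubation; final 200 nM GPX4, 100 nM GR, 1 mM GSH, 0.5 mM NADPH.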

Experiment [7] has as its target Luciferin 4-monooxygenase (Photinus pyralis) (UniProt P08659). Put plainly: Primary firefly luciferase (FLuc) qHTS assay for identification of artifact compounds. (AID 1845220). Further: nearly all actives have a fitted effect of over 60% in size.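 On activity change, negative = inhibition: plate controls were DMSO vehicle for no effect and no enzyme for full effect.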 The note with it: purified firefly luciferase, luminescence, 5 min; series mostly up to 54.1 µM. In short, it runs like this:
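Cell-free, 1536-well qHTS. Buffer pH 7.6 with 0.01% Tween-20 and 0.05% BSA; 10 uM D-luciferin, 10 uM ATP; 10 nM P. pyralis luciferase; luminescence after 5 min.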

Experiment [8] can be described thus: Primary fluorescence-based thiol-reactive (MSTI) qHTS assay for identification of artifact compounds. (AID 1845221).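 Further: thiol-reactive compounds lower the probe fluorescence signal; nearly all actives have a fitted effect of over 65% in size.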 The note with it: MSTI thiol-reactivity probe, 1 h; series mostly up to 53.8 µM. The method in brief:
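qHTS titration of compound; 4 uM MSTI, PBS pH 7.4, 2% DMSO; 1 h RT, dark; fluorescence 525/598 nm; normalized to Acetyl-MSTI and MSTI; 4-parameter Hill fit.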

In experiment [9] the test system is Nanoluciferase (engineered Oplophorus gracilirostris luciferase). Put plainly: Primary Nanoluciferase (NLuc) qHTS assay for identification of artifact compounds. (AID 1845222).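 Further: 0% = DMSO and -100% = no enzyme.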 The note with it: NLuc-conditioned medium, Nano-Glo luminescence, 5 min; series mostly up to 54.1 µM. In short, it runs like this: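 Compounds are pinned into diluted (1:55) conditioned medium of NLuc-expressing S16 cells and held 15 min at room temperature protected from light. Nano-Glo substrate follows, and luminescence is read 5 min later.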

In experiment [10] the target is Rap guanine nucleotide exchange factor 3 (Homo sapiens) (UniProt O95398). Put plainly: Confirmatory qHTS for agonist of cAMP-regulated guanine nucleotide exchange factor 3 (EPAC1) (AID 1645881).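 Further: EPAC1 catalysed release of BODIPY-GDP from Rap1B seen as fluorescence loss; nearly all actives have a fitted effect of over 75% in size.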 The following applies: EPAC1 Rap1B BODIPY-GDP exchange fluorescence, 100% = cAMP control response; series mostly up to 154 µM.
Experiment [11] concerns the target Rap guanine nucleotide exchange factor 4 (Homo sapiens) (UniProt Q8WZA2). Put plainly: Confirmatory qHTS for agonist of cAMP-regulated guanine nucleotide exchange factor 4 (EPAC2) (AID 1645884). Further: on the % scale 0 is the no-effect control and ±100 the full control effect; nearly all actives have a fitted effect of over 65% in size. The following applies: EPAC2 GEF activity, Rap1B-BODIPY-GDP fluorescence, percent relative to cAMP agonist control; series mostly up to 154 µM.
Experiment [12] has the same target. Description: Confirmatory qHTS for antagonist of cAMP-regulated guanine nucleotide exchange factor 4 (EPAC2) (AID 1645885). Further: potency means the concentration at half of the fitted maximal effect; nearly all actives have a fitted effect of over 25% in size. The note with it: EPAC2 Rap1B-BODIPY-GDP exchange fluorescence, biochemical.
Experiment [13] in a line: Primary redox qHTS assay for identification of artifact compounds. (AID 1845223). The following applies: Amplex Red/HRP redox cycling with DTT, fluorescence; series mostly up to 53.8 µM. In short, it runs like this:
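Redox-cycling detection via DTT (250 uM final) oxidation coupled to Amplex Red (25 uM)/HRP (250 mU/mL) in HBSS. 15 min preincubation plus 30 min after DTT, room temperature. Ex/Em 525/598 nm; 4-parameter Hill fit against DMSO and 10 uM DA3003.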

The nature of experiment [14]: Quantitative High-Throughput drug screen in 47 multiple myeloma cell lines against the NCATS MIPE library collection: FR4_PLB cell viability assay (AID 1918924; further: nearly all actives have a fitted effect of over 35% in size; further: potency means the concentration at half of the fitted maximal effect). The following applies: FR4_PLB myeloma cells viability, CellTiter-Glo ATP, 48 h; series mostly up to 45.8 µM. The method in brief: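 Myeloma cells (500 per well) were exposed to MIPE 4.0 compounds by pin transfer and incubated 48 hours at 37C, 5% CO2. Viability was read as ATP by CellTiter-Glo luminescence, normalised to DMSO (100%) and media-only (0%) wells.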
(ATP-based viability assays read luminescence as a measure of living cells.)

A short description of experiment [15]: NCATS anti-infectives library activity on HEK293 viability as a counter-qHTS vs the C. elegans viability qHTS (AID 1745854).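 Further: HEK293 cells exposed to compounds for 24 hr before the viability read; on the % scale 0 is the no-effect control and ±100 the full control effect.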 The following applies: HEK293 viability counter-screen; series mostly up to 41.8 µM. In short, it runs like this:
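Counter-screen for cytotoxicity: HEK293, 24 hr, 37C, compounds up to 41.7 uM final (a dilution series, 1:5). Readout CellTiter-Glo luminescence, 10 min RT. Digitonin control, 83.3 uM final.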

In experiment [16] the target is Rap guanine nucleotide exchange factor 3 (Homo sapiens) (UniProt O95398). Put plainly: Confirmatory qHTS for antagonist of cAMP-regulated guanine nucleotide exchange factor 3 (EPAC1) (AID 1645880). Further: potency means the concentration at half of the fitted maximal effect; nearly all actives have a fitted effect of over 55% in size. The following applies: EPAC1 Rap1B-BODIPY-GDP exchange, fluorescence. In short, it runs like this:
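Released BODIPY-GDP fluoresces less than Rap1-bound BODIPY-GDP; the signal is followed at 480/540 nm at 5-min intervals over 30 min, after 5 min at room temperature. Reactions contain 100 nM EPAC1, 250 nM RAP1B-BODIPY-GDP and 50 uM GDP; results are normalized to ATA and DMSO.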

Sequence of Phospholipid hydroperoxide glutathione peroxidase GPX4 (Homo sapiens) (P36969 whole entry, looked up): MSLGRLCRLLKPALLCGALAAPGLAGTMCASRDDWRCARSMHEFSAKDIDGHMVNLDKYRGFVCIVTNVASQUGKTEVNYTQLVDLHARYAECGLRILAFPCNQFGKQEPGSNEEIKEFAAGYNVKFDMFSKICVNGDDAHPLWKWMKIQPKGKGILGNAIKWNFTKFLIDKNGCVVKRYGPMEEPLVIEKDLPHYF
Sequence of Phenylethanolamine N-methyltransferase (Homo sapiens) (P11086 whole entry, looked up): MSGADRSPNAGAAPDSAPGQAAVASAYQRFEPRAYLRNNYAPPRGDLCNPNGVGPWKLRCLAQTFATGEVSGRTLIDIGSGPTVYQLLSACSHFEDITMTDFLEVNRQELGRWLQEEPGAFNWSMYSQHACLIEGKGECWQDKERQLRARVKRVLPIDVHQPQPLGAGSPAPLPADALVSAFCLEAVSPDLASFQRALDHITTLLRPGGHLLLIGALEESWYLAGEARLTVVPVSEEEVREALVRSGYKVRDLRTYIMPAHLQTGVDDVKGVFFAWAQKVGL
Sequence of Glutathione peroxidase 1 (Homo sapiens) (P07203 whole entry, looked up): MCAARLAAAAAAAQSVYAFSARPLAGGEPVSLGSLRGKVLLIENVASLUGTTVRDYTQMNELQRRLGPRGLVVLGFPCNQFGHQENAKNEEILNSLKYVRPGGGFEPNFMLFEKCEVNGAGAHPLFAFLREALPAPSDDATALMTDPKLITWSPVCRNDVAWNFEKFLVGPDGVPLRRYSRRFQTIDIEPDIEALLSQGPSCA
Sequence of Rap guanine nucleotide exchange factor 4 (Homo sapiens) (Q8WZA2 whole entry, looked up): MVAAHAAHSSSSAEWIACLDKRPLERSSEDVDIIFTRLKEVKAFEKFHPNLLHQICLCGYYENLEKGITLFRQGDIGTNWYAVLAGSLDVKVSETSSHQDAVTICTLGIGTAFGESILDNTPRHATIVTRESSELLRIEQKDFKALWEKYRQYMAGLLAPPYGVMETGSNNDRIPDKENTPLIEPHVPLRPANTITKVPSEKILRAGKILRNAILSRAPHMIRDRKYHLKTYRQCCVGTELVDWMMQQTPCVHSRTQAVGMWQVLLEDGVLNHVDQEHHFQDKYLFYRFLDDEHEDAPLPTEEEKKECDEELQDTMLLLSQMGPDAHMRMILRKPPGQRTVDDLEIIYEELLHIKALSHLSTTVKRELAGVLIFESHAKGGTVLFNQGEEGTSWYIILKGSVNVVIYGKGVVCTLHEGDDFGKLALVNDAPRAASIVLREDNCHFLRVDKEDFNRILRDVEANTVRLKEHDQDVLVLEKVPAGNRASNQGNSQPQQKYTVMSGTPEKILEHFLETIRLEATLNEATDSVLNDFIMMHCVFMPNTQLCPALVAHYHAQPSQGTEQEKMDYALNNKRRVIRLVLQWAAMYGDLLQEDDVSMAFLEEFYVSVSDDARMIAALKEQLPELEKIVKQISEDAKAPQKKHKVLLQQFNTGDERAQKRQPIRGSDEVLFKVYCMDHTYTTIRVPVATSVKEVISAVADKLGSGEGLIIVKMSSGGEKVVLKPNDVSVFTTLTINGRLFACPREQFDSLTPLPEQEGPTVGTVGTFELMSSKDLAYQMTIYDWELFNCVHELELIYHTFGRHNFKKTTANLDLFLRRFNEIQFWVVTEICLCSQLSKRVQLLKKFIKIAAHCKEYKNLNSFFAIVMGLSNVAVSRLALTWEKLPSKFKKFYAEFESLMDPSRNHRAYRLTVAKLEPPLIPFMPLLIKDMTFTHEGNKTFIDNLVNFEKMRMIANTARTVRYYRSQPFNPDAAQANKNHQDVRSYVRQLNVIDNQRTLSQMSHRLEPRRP
Sequence of Catechol O-methyltransferase (Homo sapiens) (P21964 whole entry, looked up): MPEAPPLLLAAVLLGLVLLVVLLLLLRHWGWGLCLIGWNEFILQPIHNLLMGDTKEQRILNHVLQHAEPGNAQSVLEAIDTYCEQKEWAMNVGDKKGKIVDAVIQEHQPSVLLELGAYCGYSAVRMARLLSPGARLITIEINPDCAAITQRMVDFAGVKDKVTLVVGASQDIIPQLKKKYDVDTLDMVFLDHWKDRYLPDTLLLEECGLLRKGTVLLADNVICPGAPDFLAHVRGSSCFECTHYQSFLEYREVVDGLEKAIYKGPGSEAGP
Sequence of Rap guanine nucleotide exchange factor 3 (Homo sapiens) (O95398 whole entry, looked up): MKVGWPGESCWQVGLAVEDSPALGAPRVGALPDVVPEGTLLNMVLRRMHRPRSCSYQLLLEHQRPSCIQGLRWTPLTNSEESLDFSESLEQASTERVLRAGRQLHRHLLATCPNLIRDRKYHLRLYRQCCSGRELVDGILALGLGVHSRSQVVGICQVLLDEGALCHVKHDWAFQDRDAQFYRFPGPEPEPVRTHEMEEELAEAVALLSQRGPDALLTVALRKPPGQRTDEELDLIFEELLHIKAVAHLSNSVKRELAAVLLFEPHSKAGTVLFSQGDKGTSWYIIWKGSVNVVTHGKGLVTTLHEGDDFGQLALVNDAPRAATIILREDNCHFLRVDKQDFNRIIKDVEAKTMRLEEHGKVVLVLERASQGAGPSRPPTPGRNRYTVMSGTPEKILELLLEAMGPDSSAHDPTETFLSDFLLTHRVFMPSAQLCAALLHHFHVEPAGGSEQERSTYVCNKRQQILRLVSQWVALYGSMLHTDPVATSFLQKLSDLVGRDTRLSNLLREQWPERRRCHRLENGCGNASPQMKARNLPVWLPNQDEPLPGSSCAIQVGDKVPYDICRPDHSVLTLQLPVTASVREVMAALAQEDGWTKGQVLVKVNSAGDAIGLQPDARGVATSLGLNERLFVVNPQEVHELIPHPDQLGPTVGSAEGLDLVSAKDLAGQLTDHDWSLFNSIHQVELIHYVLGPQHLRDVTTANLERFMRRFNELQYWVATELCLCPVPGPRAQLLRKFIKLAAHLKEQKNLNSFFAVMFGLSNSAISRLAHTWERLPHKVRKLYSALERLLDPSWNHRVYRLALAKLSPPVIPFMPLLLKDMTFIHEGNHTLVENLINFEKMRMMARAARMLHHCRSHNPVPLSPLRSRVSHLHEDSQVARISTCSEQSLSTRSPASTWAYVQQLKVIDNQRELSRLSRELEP
Sequence of Nicotinamide N-methyltransferase (Homo sapiens) (P40261 whole entry, looked up): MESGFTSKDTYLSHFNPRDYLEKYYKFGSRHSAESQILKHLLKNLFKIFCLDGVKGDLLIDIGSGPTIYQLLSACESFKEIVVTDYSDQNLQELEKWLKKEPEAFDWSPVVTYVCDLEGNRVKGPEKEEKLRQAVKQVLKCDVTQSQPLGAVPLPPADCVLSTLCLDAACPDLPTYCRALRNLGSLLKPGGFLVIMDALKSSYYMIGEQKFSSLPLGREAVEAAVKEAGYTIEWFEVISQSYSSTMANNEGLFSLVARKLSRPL

`Cc1cc(Nc2cc(N3CCN(C)CC3)nc(Sc3ccc(NC(=O)C4CC4)cc3)n2)n[nH]1`: the results for the activity in experiment [1], in experiment [3] and in [4] were -3.34%, -2.46% and -1.21%, respectively. Moreover, in experiment [2], the activity change, negative = inhibition is -2.28%. Moreover, the Potency entry in experiment [5], in [6], in experiment [7], in [8] and in experiment [9] was “inactive” throughout.

Take `CC(C)(C)NC(=O)[C@H]1CN(Cc2cccnc2)CCN1C[C@@H](O)C[C@@H](Cc1ccccc1)C(=O)N[C@H]1c2ccccc2C[C@H]1O`: the outcome in experiment [10] and in experiment [11] was “inactive” throughout. Moreover, the Potency in experiment [12] is 44.1 µM (active).

As for `O=C(c1ccc(Nc2nccc(-c3cc4ccccc4s3)n2)cc1)N1CCC(N2CCCC2)CC1`, the activity in [1] was -18.2%; in [3] it was -19.2%; in experiment [4], -17.2%. Also, in experiment [2], the activity change, negative = inhibition is -6.01%. For the same molecule, the Potency entry in experiment [6], in experiment [7], in experiment [8], in experiment [9] and in [13] was “inactive” each time. Moreover, the Potency in experiment [14] is 13.2 µM (active).

For the molecule `COc1ccc(-n2nc(C(N)=O)c3c2C(=O)N(c2ccc(N4CCCCC4=O)cc2)CC3)cc1`, the Potency result in experiment [15], in experiment [5], in experiment [6], in [7], in [8] and in [9] was “inactive” throughout. Also, in experiment [14], the Potency entry is “inactive”.

As to `CC(C)c1cc(-c2n[nH]c(=O)n2-c2ccc3c(ccn3C)c2)c(O)cc1O`, the results for the activity in experiment [1], in [3] and in [4] were -27.7%, -33.4% and -21.8%, respectively. Moreover, the Potency in [2] is 30.4 µM (active). Moreover, the Potency result in experiment [5], in [6], in experiment [7], in experiment [8], in [9] and in experiment [13] was “inactive” throughout.

`Cc1ccc(C(N)=O)cc1Nc1nccc(-c2cn(C(C)C)c3cnccc23)n1`: the activity in experiment [1] is -56.6%; in experiment [3] it was -53.8%; in experiment [4], -56%. Moreover, the Potency in experiment [2] is 27.1 µM (active). Besides, the Potency entry in experiment [5], in [6], in [7], in experiment [8], in [9] and in experiment [13] was “inactive” in each case.

Take `Cc1nc(Nc2n[nH]c3c2CN(C(=O)N[C@H](CN(C)C)c2ccccc2)C3(C)C)c2sccc2n1`: the results for the activity in [1], in experiment [3] and in [4] were -6.29%, -22.7% and -1.08%, respectively. The Potency in experiment [2] is 0.0061 µM (active). In addition, the Potency result in [5], in experiment [6], in experiment [7], in experiment [8] and in [9] was “inactive” in each case.

Regarding `OCCCNc1cc(-c2ccnc(Nc3cccc(Cl)c3)n2)ccn1`, the activity is -80.2% in [1], -65.5% in [3] and -82.3% in experiment [4]. The values for the Potency in experiment [2] and in experiment [14] were 10.8 µM (active) and 0.118 µM (active), respectively. In addition, the Potency entry in experiment [6], in experiment [7], in experiment [8], in [9] and in [13] was “inactive” in each case.

On to `Cc1c(CN2CCN(S(C)(=O)=O)CC2)sc2c(N3CCOCC3)nc(-c3cnc(N)nc3)nc12`, for which the activity was -10.4% in experiment [1], -17.8% in experiment [3] and -14.7% in experiment [4]. Also, the activity change, negative = inhibition in experiment [2] was -5.48%. The Potency result in experiment [5], in experiment [6], in experiment [7], in experiment [8], in experiment [9] and in [13] was “inactive” in each case. Also, in experiment [14], the Potency is 0.105 µM (active).

As for `COc1cc(C(=O)NS(=O)(=O)c2ccccc2C)ccc1Cc1cn(C)c2ccc(NC(=O)OC3CCCC3)cc12`, the Potency in [16] was 25 µM (active); in experiment [12], 49.4 µM (active); in [6] it was 9.04 µM (active); in experiment [14], 23.5 µM (active). Besides, the outcome in [10] and in experiment [11] was “inactive” each time. Also, the Potency result in experiment [5] was “inactive”.
